Assay [1] addresses Progesterone receptor (Homo sapiens) (UniProt P06401). The assay is described as follows: qHTS assay to identify small molecule agonists of the progesterone receptor (PR) signaling pathway (AID 1346784; calls by dose curve; further: nearly all actives have a fitted effect of over 30% in size). A digest of the protocol: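 Agonist qHTS: compounds pinned onto 3,000 PR-UAS-bla HEK 293T cells per well in charcoal-stripped serum medium, 16hr at 37C, then beta-lactamase activity measured by LiveBLAzer FRET fluorescence after 2 hours at room temperature.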

For assay [2] the target is unchanged. Nature of the assay: qHTS assay to identify small molecule antagonists of the progesterone receptor (PR) signaling pathway (AID 1346795; active means well fitted inhibition curve with a large enough effect in the signal ratio in the repeat runs, not every such curve was filed as active; the % refers to the signal ratio). In a few lines: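 Antagonist mode with agonist R5020 at 1 nM final and 16 hr incubation at 37C. Reporter was beta-lactamase driven by UAS in HEK293T (PR-UAS-bla), 2% charcoal-stripped serum; signal from LiveBLAzer FRET substrate, 2 hr at room temperature.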

Assay [3] is described as follows: qHTS assay to identify small molecule antagonists of the progesterone receptor (PR) signaling pathway - cell viability counter screen (AID 1346798). Further: series mostly up to about 92 µM; nearly all actives have a fitted effect of over 50% in size. A digest of the protocol:
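Cytotoxicity read as CellTiter-Glo luminescence (30 min, room temperature) in the same wells as the beta-lactamase readout. HEK293T PR-UAS-bla cells in charcoal-stripped 2% FBS received compound and R5020, then 16 h at 37C, 5% CO2.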

Assay [4] can be described thus: qHTS assay to identify small molecule agonists of the progesterone receptor (PR) signaling pathway - cell viability counter screen (AID 1346799; calls by dose curve; further: nearly all actives have a fitted effect of over 45% in size). A digest of the protocol: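 Cytotoxicity measured by CellTiter-Glo luminescence (30 min, RT) in the same wells as the PR beta-lactamase agonist read. Those HEK293T cells had 16 h compound treatment at 37 C in 2% charcoal-stripped FBS medium.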
Background: qHTS replaces the single test concentration by a dilution series.

Assay [5] in a line: qHTS assay to identify small molecule antagonists of the TGF-beta/Smad signaling pathway - cell viability counter screen (AID 1346824). Further: nearly all actives have a fitted effect of over 50% in size. A digest of the protocol: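 Cytotoxicity counter-screen run in the same wells as the beta-lactamase Smad reporter read: CellTiter-Glo luminescence after 30 min at room temperature. HEK 293T SBE-bla cells had 5 hr compound exposure at 37 C with TGF-beta1 (0.25 ng/mL stock).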

Assay [6] is described as follows: qHTS assay to identify small molecule agonists of the TGF-beta/Smad signaling pathway - cell viability counter screen (AID 1346829). Further: top concentration of the series differs between compounds; nearly all actives have a fitted effect of over 45% in size. A digest of the protocol: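 After overnight seating at 37 C and 5% CO2, reporter cells got compounds for 5 hr and FRET substrate for 2 hr; cell viability then came from CellTiter-Glo luminescence.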
The nature of assay [7]: qHTS assay to identify small molecule agonists of the TGF-beta/Smad signaling pathway (AID 1346859; active means well fitted activation curve with a large enough effect in the signal ratio in the repeat runs, not every such curve was filed as active; the % refers to the signal ratio; further: series mostly up to about 77 µM). In a few lines:
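Fluorescence (ex 405 nm; em 460 and 530 nm) was read 2 h after LiveBLAzer FRET substrate at RT. The preceding compound treatment of overnight-plated SBE-bla HEK293T cells lasted 5 h at 37 C.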

The target of assay [8] is Thyrotropin-releasing hormone receptor (Homo sapiens) (UniProt P34981). The assay is described as follows: qHTS assay to identify small molecule antagonists of the thyrotropin-releasing hormone receptor (TRHR) signaling pathway (AID 1346877; active means well fitted inhibition curve with a large enough effect in the repeat runs, not every such curve was filed as active; further: series mostly up to about 51 µM). In a few lines:
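Intracellular calcium fluorescence, read kinetically every second over 3 min, reports TRH-evoked signalling in HEK293 cells carrying TRHR. Test compounds were added 5 min ahead of a 1 nM TRH challenge.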

Assay [9] shares this target. Nature of the assay: qHTS assay to identify small molecule agonists of the thyrotropin-releasing hormone receptor (TRHR) signaling pathway (AID 1346891; calls by dose curve; further: series mostly up to about 58 µM). In a few lines:
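Agonist-mode intracellular calcium readout: kinetic fluorescence over 3 min at 1 s intervals after compound addition to TRHR-HEK293 cells (18 h seeded, 2 h dye-loaded at 37 C). Fifteen concentrations, triplicates.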

Assay [10] can be described thus: Human pregnane X receptor (PXR) small molecule agonists, qHTS cell viability counter screen (AID 1346977). Further: nearly all actives have a fitted effect of over 50% in size. In a few lines: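 Same-well viability read: CellTiter-Fluor added after 23 hr compound exposure, fluorescence measured 1 hr later. Cells were PXR-Luc HepG2 seeded at 2,000/well in 5% charcoal-stripped FBS medium, rested 5 hr before dosing at 37 C.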
Assay [11] can be described thus: Caspase-3/7 induction in HepG2 cells by small molecules, qHTS assay (AID 1346978). Further: nearly all actives have a fitted effect of over 15% in size. In a few lines:
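Caspase-3/7 induction was measured by Caspase-Glo 3/7 luminescence (30 min, room temperature) after a 17 hr compound exposure of wild-type HepG2 cells seeded at 2,000 per well and pre-incubated 5 hr.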

A short description of assay [12]: Caspase-3/7 induction in CHO-K1 cells by small molecules, qHTS cell viability counter screen (AID 1346979). Further: nearly all actives have a fitted effect of over 35% in size. A digest of the protocol:
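Cytotoxicity counter screen: CellTiter-Fluor added to compound-treated wild-type CHO-K1 cells at 16 h (37C, 5% CO2), fluorescence measured 1 h later; same wells as caspase-3/7 measurement.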

Assay [13] is described as follows: Caspase-3/7 induction in CHO-K1 cells by small molecules, qHTS assay (AID 1346980). Further: nearly all actives have a fitted effect of over 15% in size. In a few lines:
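Luminescent Caspase-Glo 3/7 read (30min, room temperature) quantified apoptosis induction. Cells were wild-type CHO-K1, treated with compound for 17hr at 37 C and 5% CO2.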

A short description of assay [14]: Caspase-3/7 induction in HepG2 cells by small molecules, qHTS cell viability counter screen (AID 1346981). Further: series mostly up to about 92 µM; nearly all actives have a fitted effect of over 30% in size. In a few lines: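 HepG2, WT, 2,000 cells/well; 5 hr pre-incubation 37 C/5% CO2; compound pin-transferred from DMSO; 16 hr exposure; CellTiter-Fluor, 1 hr; fluorescence read.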
The target in assay [15] is Nuclear receptor subfamily 1 group I member 2 (Homo sapiens) (UniProt O75469). Nature of the assay: Human pregnane X receptor (PXR) small molecule agonists, qHTS assay (AID 1346982). Further: nearly all actives have a fitted effect of over 35% in size. Further: potency means the concentration at half of the fitted maximal effect. A digest of the protocol:
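Luciferase signal from ONE-Glo (30 min, room temperature) measured activation of hPXR-driven CYP3A4 reporter expression in PXR-Luc HepG2 cells treated with compounds for 24 hr at 37 C.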

Assay [16] has as its target Cytochrome P450 2D6 (Homo sapiens) (UniProt P10635). Nature of the assay: Cytochrome P450 Family 2 Subfamily D Member 6 (CYP2D6) small molecule antagonists: luciferase reporter qHTS assay (AID 1671196). Further: nearly all actives have a fitted effect of over 50% in size. Further: potency means the concentration at half of the fitted maximal effect. In a few lines:
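Read-out is luminescence from luciferin formed by CYP2D6 turnover of a proluciferin substrate, recorded as relative luminescence units. Reactions ran 1 h at room temperature after NADPH regeneration solution was added.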

Assay [17] addresses Cytochrome P450 2C19 (Homo sapiens) (UniProt P33261). Nature of the assay: Cytochrome P450 Family 2 Subfamily C Member 19 (CYP2C19) small molecule antagonists: luciferase reporter qHTS assay (AID 1671197). Further: nearly all actives have a fitted effect of over 65% in size. Further: potency means the concentration at half of the fitted maximal effect. In a few lines:
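Inhibition of CYP2C19 was scored from loss of luminescence in a P450-Glo proluciferin substrate assay, NADPH-started and run 1 h at 37C, with ketoconazole as positive control.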
On the technique in general: In a reporter assay the amount or activity of a reporter protein is the signal.

SMILES strings stand for the structures. Where “and” joins values, the source holds several entries; their conditions need not be identical. Equal entries are not always repeated. Records with an inconclusive call do not appear. The source holds several records for some structures; these can differ, active in one and inactive in another. Calls of active or inactive are those of the source. Unless noted, the call rests on the fitted dose curve; in most records, active means well fitted curve in the direction sought with a large enough effect in the repeat runs; inconclusive means weak or mixed curves; inactive means no such curve, though single readings can be large; an effect the other way counts as inactive or inconclusive.

Chain of Cytochrome P450 2D6 (Homo sapiens) (P10635 whole entry, looked up): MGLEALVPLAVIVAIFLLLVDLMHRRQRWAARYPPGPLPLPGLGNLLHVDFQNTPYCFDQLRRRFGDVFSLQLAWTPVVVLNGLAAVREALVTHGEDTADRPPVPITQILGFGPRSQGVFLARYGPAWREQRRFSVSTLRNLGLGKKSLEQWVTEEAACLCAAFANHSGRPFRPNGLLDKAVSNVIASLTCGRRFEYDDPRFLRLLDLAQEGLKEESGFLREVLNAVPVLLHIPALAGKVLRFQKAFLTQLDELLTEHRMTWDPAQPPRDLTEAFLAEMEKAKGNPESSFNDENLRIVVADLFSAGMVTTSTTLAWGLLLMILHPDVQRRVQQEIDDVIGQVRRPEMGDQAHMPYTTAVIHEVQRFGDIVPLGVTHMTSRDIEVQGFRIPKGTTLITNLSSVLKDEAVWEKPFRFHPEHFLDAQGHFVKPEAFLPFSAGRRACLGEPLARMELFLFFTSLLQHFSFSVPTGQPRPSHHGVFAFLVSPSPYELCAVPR
Chain of Progesterone receptor (Homo sapiens) (P06401 whole entry, looked up): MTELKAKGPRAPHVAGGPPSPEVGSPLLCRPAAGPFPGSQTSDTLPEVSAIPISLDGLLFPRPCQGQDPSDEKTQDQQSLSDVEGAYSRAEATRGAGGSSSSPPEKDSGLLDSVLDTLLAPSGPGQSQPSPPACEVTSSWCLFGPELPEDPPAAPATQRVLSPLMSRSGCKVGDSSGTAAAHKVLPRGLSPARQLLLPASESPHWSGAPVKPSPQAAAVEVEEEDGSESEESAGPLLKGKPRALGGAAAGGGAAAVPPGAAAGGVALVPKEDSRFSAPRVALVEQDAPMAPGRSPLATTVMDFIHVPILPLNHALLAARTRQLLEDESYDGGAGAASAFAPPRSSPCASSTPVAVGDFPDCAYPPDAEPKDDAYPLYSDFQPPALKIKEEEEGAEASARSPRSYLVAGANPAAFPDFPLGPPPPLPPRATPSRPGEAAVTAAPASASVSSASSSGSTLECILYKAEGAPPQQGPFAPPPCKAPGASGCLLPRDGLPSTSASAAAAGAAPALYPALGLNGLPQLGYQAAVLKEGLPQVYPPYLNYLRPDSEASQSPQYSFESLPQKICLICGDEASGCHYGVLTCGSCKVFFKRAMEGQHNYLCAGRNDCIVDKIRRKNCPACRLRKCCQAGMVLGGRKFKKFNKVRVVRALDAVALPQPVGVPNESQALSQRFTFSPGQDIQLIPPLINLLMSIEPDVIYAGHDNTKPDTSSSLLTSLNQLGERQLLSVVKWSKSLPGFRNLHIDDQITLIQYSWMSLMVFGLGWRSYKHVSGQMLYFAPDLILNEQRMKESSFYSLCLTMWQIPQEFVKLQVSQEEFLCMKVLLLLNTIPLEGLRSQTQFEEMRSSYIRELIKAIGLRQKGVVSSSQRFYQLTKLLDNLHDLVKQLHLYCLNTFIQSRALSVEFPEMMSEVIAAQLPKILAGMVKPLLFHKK
Chain of Thyrotropin-releasing hormone receptor (Homo sapiens) (P34981 whole entry, looked up): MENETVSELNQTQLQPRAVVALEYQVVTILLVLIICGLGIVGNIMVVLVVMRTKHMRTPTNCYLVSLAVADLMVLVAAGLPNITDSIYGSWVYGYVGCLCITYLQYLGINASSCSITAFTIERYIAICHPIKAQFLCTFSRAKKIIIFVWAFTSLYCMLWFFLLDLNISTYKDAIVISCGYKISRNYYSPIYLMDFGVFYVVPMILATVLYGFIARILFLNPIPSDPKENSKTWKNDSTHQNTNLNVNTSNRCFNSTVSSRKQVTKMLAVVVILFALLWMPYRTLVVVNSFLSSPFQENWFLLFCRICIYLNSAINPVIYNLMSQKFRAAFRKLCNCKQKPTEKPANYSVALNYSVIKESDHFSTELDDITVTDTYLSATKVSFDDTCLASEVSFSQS
Chain of Cytochrome P450 2C19 (Homo sapiens) (P33261 whole entry, looked up): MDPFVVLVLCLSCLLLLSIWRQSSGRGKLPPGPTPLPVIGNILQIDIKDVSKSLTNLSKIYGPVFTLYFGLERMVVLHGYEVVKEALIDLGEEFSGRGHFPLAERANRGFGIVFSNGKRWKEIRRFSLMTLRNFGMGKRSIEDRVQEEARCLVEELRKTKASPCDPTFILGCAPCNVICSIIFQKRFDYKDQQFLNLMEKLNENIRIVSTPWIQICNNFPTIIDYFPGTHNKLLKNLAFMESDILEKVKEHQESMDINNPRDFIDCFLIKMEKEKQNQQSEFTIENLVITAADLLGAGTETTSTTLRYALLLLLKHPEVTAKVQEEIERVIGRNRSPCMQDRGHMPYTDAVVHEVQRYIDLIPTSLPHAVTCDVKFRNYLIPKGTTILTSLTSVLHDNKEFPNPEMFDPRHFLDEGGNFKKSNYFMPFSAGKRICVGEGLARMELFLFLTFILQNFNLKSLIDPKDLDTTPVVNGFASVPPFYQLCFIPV
Chain of Nuclear receptor subfamily 1 group I member 2 (Homo sapiens) (O75469 whole entry, looked up): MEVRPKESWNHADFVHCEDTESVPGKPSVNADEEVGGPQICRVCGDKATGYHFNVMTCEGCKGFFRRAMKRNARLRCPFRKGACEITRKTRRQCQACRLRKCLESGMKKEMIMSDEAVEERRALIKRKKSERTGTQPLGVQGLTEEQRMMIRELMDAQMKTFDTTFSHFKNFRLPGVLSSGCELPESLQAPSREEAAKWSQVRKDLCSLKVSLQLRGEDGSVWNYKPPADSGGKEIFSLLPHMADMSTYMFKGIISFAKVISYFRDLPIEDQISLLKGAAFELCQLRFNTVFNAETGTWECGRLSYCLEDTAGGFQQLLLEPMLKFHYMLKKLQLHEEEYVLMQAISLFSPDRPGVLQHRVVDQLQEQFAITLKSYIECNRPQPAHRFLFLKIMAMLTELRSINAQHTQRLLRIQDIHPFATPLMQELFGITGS

Regarding `Cc1ccc([N+](=O)[O-])cc1N`, the Potency result in assay [1], in assay [2], in [3], in assay [4], in [5] and in [6] was “inactive” each time. The Potency entry in assay [7], in assay [8], in [10], in [11], in assay [12] and in assay [13] was “inactive” throughout. In addition, the Potency result in assay [14] and in [15] was “inactive” throughout. Besides, the call in assay [9] was inactive. Further, the Potency in assay [16] is 35.5 µM (active) and 39.9 µM (active); in assay [17], 35.5 µM (active) and 44.8 µM (active).
`CC(=O)OCc1ccc2c(c1)OCO2`: the Potency result in [1], in assay [2], in [3], in assay [4], in [5] and in assay [6] was “inactive” throughout. The Potency result in [7], in [8], in assay [10], in [11], in [12] and in [13] was “inactive” throughout. The Potency result in [14], in assay [15] and in assay [16] was “inactive” each time. For the same molecule, the outcome in [9] was inactive. Moreover, in assay [17], the Potency was 35.7 µM (active) and 31.7 µM (active).
Regarding `Cc1ccc(C(C)C)cc1`, the Potency entry in [1], in [2], in assay [3], in [4], in assay [5] and in assay [6] was “inactive” throughout. In addition, the Potency entry in [7], in assay [8], in [10], in assay [11], in assay [12] and in assay [13] was “inactive” throughout. The Potency entry in assay [14], in [15], in assay [16] and in [17] was “inactive” throughout. In addition, the outcome in assay [9] was inactive.
Consider `CN1CCCC1=O`, for which the Potency result in [1], in assay [2], in assay [3], in assay [4], in assay [5] and in [6] was “inactive” each time. The Potency entry in [7], in [8], in [10], in assay [11], in [12] and in assay [13] was “inactive” in each case. Besides, the Potency entry in assay [14], in assay [16] and in assay [17] was “inactive” each time. Moreover, in assay [9], the molecule was called inactive. In assay [15], the Potency was 63.2 µM (active) and inactive.
With `CC/C=C(\C(=O)N[C@@H]1C(=O)N2C(C(=O)OCOC(=O)C(C)(C)C)=C(COC(N)=O)CS[C@H]12)c1csc(N)n1`, the Potency result in assay [1], in assay [2], in assay [3], in assay [4], in assay [5] and in [6] was “inactive” each time. In addition, the Potency entry in assay [7], in assay [8], in [10], in assay [11], in assay [12] and in assay [13] was “inactive” throughout. For the same molecule, the Potency result in assay [14], in assay [15] and in [16] was “inactive” each time. Further, the result in assay [9] was inactive. In addition, the Potency in assay [17] is 19.5 µM (active).
For `CC(C=O)Cc1ccc(C(C)(C)C)cc1` (stereo not given), the Potency entry in assay [1], in assay [2], in assay [3], in [4], in assay [5] and in [6] was “inactive” each time. Further, the Potency result in assay [7], in assay [8], in assay [10], in [11], in assay [12] and in assay [13] was “inactive” throughout. For the same molecule, the Potency entry in [14], in assay [15], in assay [16] and in [17] was “inactive” in each case. In addition, the result in [9] was inactive.
In the case of `O=C(Cl)c1ccc(C(=O)Cl)cc1`, the Potency result in assay [1], in [2], in [3], in assay [4], in assay [5] and in assay [6] was “inactive” each time. Besides, the Potency result in [7], in [8], in assay [10], in assay [11], in [12] and in assay [13] was “inactive” each time. Besides, the Potency entry in [14], in assay [15] and in [16] was “inactive” each time. The molecule was called inactive in [9].
For the molecule `C=C(C)CC(C)(C)C`, the Potency result in assay [1], in assay [2], in assay [3], in assay [4], in assay [5] and in assay [6] was “inactive” each time. For the same molecule, the Potency entry in assay [7], in assay [8], in [10], in [11], in assay [12] and in [13] was “inactive” in each case. In addition, the Potency result in [14], in assay [15], in assay [16] and in assay [17] was “inactive” throughout. In addition, the call in assay [9] was inactive.

(Values after PubChem BioAssay (Tox21).)
